Screening results (PubChem)
UBC13 polyUb: blocks human UBC13 polyubiquitin chain formation. AID 485273. inhibition, % at 20 µM. TR-FRET. P61088. 330,000 compounds, 0.47% hits; in the data active means inhibition above about 45%, passing the limit was not always enough; inconclusive means no clear call, values can overlap the other calls
Target sequence (P61088 whole entry, looked up): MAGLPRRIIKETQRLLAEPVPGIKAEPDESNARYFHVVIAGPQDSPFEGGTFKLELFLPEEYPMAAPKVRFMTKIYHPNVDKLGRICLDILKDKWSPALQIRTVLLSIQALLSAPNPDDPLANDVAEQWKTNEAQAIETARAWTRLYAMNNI
MEKK2 mut-MEK5: signal of MEK5 binding to mutant human MEKK2 PB1 domain; bead flow cytometry, Alexa488-MEK5 binding to MEKK2 mutant; 290,000 compounds, 0.35% hits; percent response, % at 10 µM; in the data active means percent response above about 24%, passing the limit was not always enough
MEKK2wt PB1 HTS: raises or lowers MEK5 binding to wildtype human MEKK2 PB1 domain; Q9Y2U5; bead flow cytometry, Alexa488-MEK5 binding to MEKK2 WT; actives lie on both sides; binding response (% of control), % at 10 µM; 290,000 compounds, 1.1% hits; AID 1531; in the data active means binding response below about 67% or above about 130%; inconclusive means no clear call, values can overlap the other calls; inactive means in between
MEKK3 PB1 HTS: modulators (inhibitors or enhancers) of MEK5 binding to human MEKK3 PB1 domain; AID 1529; 290,000 compounds, 1.4% hits; binding response (% of control), % at 10 µM; Q99759; bead-based flow cytometry, Alexa488-MEK5 binding to MEKK3; actives lie on both sides; 0 = blocked by unlabeled MEK5, 100 = vehicle;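 active means binding response more than 3 SD above or below the average of its plate-row segment, actives on both sides; inconclusive means wells at one plate position flagged as instrument error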;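 further: Alexa488 bead fluorescence after subtracting the streptavidin-only scavenger bead signal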
Rce1 inhib: blocks yeast Ras-converting enzyme; Q03530; yeast membranes, quenched prenylated peptide cleavage fluorescence; calls only; 290,000 compounds, 0.27% hits; AID 2563;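 active means fall in fluorescence gain of 50% or more versus controls, with final raw signal at or below 3038400; inconclusive means same 50% fall but final raw signal above 3038400; inactive means fall in fluorescence gain under 50%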;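 further: plate controls were neutral control wells for no effect and wells lacking membranes for full effect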
Target sequence (Q03530 whole entry, looked up): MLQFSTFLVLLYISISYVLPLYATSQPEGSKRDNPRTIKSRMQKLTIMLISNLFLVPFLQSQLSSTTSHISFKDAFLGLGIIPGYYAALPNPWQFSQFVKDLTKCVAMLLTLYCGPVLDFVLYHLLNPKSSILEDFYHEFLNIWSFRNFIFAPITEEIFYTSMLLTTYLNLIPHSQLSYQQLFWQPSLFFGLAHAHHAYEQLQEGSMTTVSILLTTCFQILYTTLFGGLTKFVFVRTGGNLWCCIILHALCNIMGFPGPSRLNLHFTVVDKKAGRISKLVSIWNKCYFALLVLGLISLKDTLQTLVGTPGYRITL
MEKK2wt confirm: raises or lowers MEK5 binding to wildtype human MEKK2, retest; shares compounds with MEKK3 PB1 HTS; bead flow cytometry, Alexa488-MEK5 binding to MEKK2 WT; actives lie on both sides; binding response (% of control), % at 10 µM; 5,900 compounds, 2.4% hits; in the data active means binding response below about 16% or above about 210%; inactive means in between
MEKK2mut confirm: signal of MEK5 binding to mutant human MEKK2, retest | bead flow cytometry, Alexa488-MEK5 binding to MEKK2 mutant | shares compounds with MEKK3 PB1 HTS | percent response, % at 10 µM | 5,900 compounds, 2% hits; in the data active means percent response mostly above about 71%, no sharp cut-off; inactive means mostly below about 38%;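 further: higher means compound restores mutant binding toward wildtype level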
MEKK3-MEK5 inh: MEKK3-MEK5 PB1 inhibition, single concentration confirmation. shares compounds with MEKK3 PB1 HTS. bead flow cytometry, Alexa488-MEK5 binding to MEKK3; active compounds read low. binding response (% of control), % at 10 µM. 5,900 compounds, 1.8% hits;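 active means binding response below 72% of control, or above a set upper limit, though filed actives all read lower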;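 further: 100% = DMSO only wells and 0% = binding blocked by excess unlabeled MEK5; lower values mean stronger disruption of MEK5 binding to MEKK3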
* marks the source's active call; other numbers are inactive results; i = inactive; ? = inconclusive; nt = no result shown; [ ] = dose if it differs, or a comment. Most compounds without a hit are left out; they make up all but 2.5% or so of the library.

SMILES | UBC13 polyUb | MEKK2 mut-MEK5 | MEKK2wt PB1 HTS | MEKK3 PB1 HTS | Rce1 inhib | MEKK2wt confirm | MEKK2mut confirm | MEKK3-MEK5 inh
O=C(/C=C/c1c[nH]c2ccccc12)c1ccccc1 | -8 | 0 | 103 | 136* | i | 106 | 0 | 106
Cc1cccc(N=C2NC(=O)/C(=C/C=C/c3ccco3)S2)c1 | nt | -2 | 91 | 64*[inhibitor] | i | 84 | -14 | 94
COCc1cnc(C)nc1N | 4 | nt | nt | nt | i | nt | nt | nt
c1ccc(N2CCN(c3nc(NCc4ccco4)c4ccccc4n3)CC2)cc1 | 16 | 19 | 145* | 106 | i | 162 | 39 | 106
O=C(COC(=O)CNC(=O)c1ccccc1F)Nc1ncc(Cl)cc1Cl | -15 | nt | nt | nt | nt | nt | nt | nt
CNC[C@H](CC1CCCCC1)NC[C@H](Cc1ccccc1)NCCC12CC3CC(CC(C3)C1)C2 | 25 | 70* | 278* | 109 | i | 265* | 126* | 115
Cc1ccc(N(CC(=O)NCCSc2nc3ccccc3s2)S(=O)(=O)c2ccccc2)c(C)c1 | 0 | 0 | 105 | 150* | i | 105 | 6 | 108
CC(C)[C@H]1CN=C2N(CCNC(=O)CCC3CCCCC3)[C@H](Cc3ccc(O)cc3)CN21 | 31 | 6 | 100 | 83 | i | nt | nt | nt
CCOC(=O)c1c(C)[nH]c(C)c1C(=O)COC(=O)/C=C/c1ccc(Cl)cc1 | -8 | -3 | 94 | 95 | i | nt | nt | nt
Nc1ncc(Br)cc1S(=O)(=O)NCCC(=O)NCCc1ccc(Cl)cc1 | 2 | 17 | 109 | 103 | i | nt | nt | nt
COc1ccc(N2CCN(C(CNC(=O)C(=O)NCCc3c[nH]c4ccccc34)c3ccco3)CC2)cc1 (configuration not stated) | -16 | -2 | 96 | 93 | i | nt | nt | nt
Cc1cc2nc(SCCOC(=O)Nc3ccccc3)nc(C)c2cc1C | 6 | 3 | 107 | 106 | i | nt | nt | nt
CCOC(=O)c1nnn2c1nc(N1CCCCC1)c1ccccc12 | 1 | -5 | 97 | 97 | i | nt | nt | nt
CC(C)N(C(=O)CSc1nnc(Cc2csc(Nc3ccccc3)n2)o1)C(C)C | 0 | -2 | 90 | 75*[inhibitor] | i | 108 | 5 | 105
Cc1cc(C)nc(SCCC(=O)N2CCOCC2)n1 | -2 | 11 | 123 | 123* | i | 99 | -1 | 100
CCCCC(CC(O)COCCC)c1n[nH]c(=S)n1-c1ccccc1 (configuration not stated) | 7 | -1 | 106 | 128* | i | 106 | 5 | 101
CC(=O)c1nnn(-c2ccc([N+](=O)[O-])cc2)c1C | 2 | -10 | 92 | 102 | i | nt | nt | nt
CN(C)C(=O)c1ccc(N/C=C(\C=O)c2nc3ccccc3o2)cc1 | -7 | -10 | 95 | 93 | i | nt | nt | nt
C=CCSC1=C(C#N)C(c2ccccc2OCC)CC(=O)N1 (configuration not stated) | 3 | -22 | -8.0*[inhibitor] | 0.0*[inhibitor] | i | 111 | 7 | 105
O=C(Cn1c(C(F)(F)F)nc2ccccc21)OCC(=O)c1c[nH]c2ccccc12 | -5 | 10 | 63*[inhibitor] | 101 | i | 96 | 1 | 97
CCc1c(C)nc2cc(-c3ccc(OC)c(OC)c3)nn2c1N1CCC(C)CC1 | 12 | 3 | 103 | 98 | i | nt | nt | nt
Nc1oc2ccccc2c1C(=O)Cc1ccccc1O[C@@H]1O[C@H](CO)[C@@H](O)[C@H](O)[C@H]1O | 7 | nt | nt | nt | i | nt | nt | nt
CCN(CC)C(C(=O)Nc1ccc(C(C)C)cc1)c1ccc2c(c1)OCO2 (configuration not stated) | 5 | 15 | 134* | 118 | i | 117 | 6 | 101
O=C1N=c2ccccc2=C1c1sc(=S)n(NC(=O)c2cccc(O)c2)c1O | nt | -13 | 81 | 97 | i | nt | nt | nt
CCc1cc2cc(C)cc(C)c2nc1Cl | 3 | 5 | 123 | 138* | i | 95 | -28 | 98
SMILES | UBC13 polyUb | MEKK2 mut-MEK5 | MEKK2wt PB1 HTS | MEKK3 PB1 HTS | Rce1 inhib | MEKK2wt confirm | MEKK2mut confirm | MEKK3-MEK5 inh
C[C@H](NC(=O)c1cc2cc(Cl)ccc2n1C)C(=O)N1CCC(C(=O)O)CC1 | nt | 4 | 102 | 100 | i | nt | nt | nt
Cc1cc(N2CCN(C)CC2)nc2ccc(NC(=S)NCCCN3CCc4ccccc4C3)cc12 | 27 | 44 | 173* | 117 | i | 142 | 25 | 102
CC(C)c1ccc(CNC(=O)CSCC(=O)Nc2ccc3ccccc3c2)cc1 | 11 | 12 | 140* | 117 | i | 106 | 2 | 101
Cc1cc2oc(=O)cc(CN3CCCc4ccccc43)c2cc1C | -5 | 228* | nt | 105 | i | 92 | -13 | 100
O=C(CSc1nnc(Cc2cc(=O)[nH]c(=O)[nH]2)n1-c1ccccc1)NCC1CCCO1 (configuration not stated) | 4 | 2 | 97 | 104 | i | nt | nt | nt
O=S(=O)(c1cc(F)ccc1F)N1CCN2CCCC2C1 (configuration not stated) | -6 | 0 | 105 | 101 | i | nt | nt | nt
COc1ccc(N2CCN(c3cc(C)c4cccc(C)c4n3)CC2)cc1 | 9 | -11 | 86 | 67*[inhibitor] | i | 98 | -6 | 100
COc1ccc(OCCC(=O)NCCN2CCOCC2)cc1 | -2 | 0 | 100 | 99 | i | nt | nt | nt
Cc1ccc([C@@H]2CC=C(C(=O)O)[C@H](c3ccc(Cl)cc3)N2S(=O)(=O)c2ccccc2C)cc1 | -28 | nt | nt | nt | nt | nt | nt | nt
Cn1cccc1/C=N/NC(=O)c1cc2ccccc2cc1O | -1 | -5 | 98 | 101 | i | nt | nt | nt
COCCNC(=O)C(OC(=O)c1ccco1)c1ccccc1OC (configuration not stated) | 4 | 6 | 122 | 123* | nt | 100 | -4 | 98
CC(C)n1c(SCC(=O)N2c3ccccc3Sc3ccccc32)nc2c1c(=O)n(C)c(=O)n2C | nt | -21 | -3.0*[inhibitor] | 1.0*[inhibitor] | i | 99 | -3 | 104
CCC(=O)c1ccc(OCC(O)CN2CCOCC2)cc1 (configuration not stated) | 10 | -31 | 2.0*[inhibitor] | 2.0*[inhibitor] | i | 99 | -2 | 101
Cc1ccc(NC(=O)CCCN2C(=O)c3cccc4cccc(c34)C2=O)cc1 | 6 | 1 | 110 | 145* | i | 100 | 1 | 104
COc1cc(C(=O)Nc2ccc(S(=O)(=O)N3CCc4ccccc43)cc2)cc(OC)c1OC | -9 | 0 | 114 | 103 | i | nt | nt | nt
O=C(NCc1cccs1)c1cc(-c2ccc(O)cc2)on1 | 8 | -17 | 55 | 46*[inhibitor] | i | 101 | 1 | 105
Cc1ccccc1C(=O)NC(=S)NCc1ccccc1 | 7 | 5 | 105 | 103 | i | nt | nt | nt
COC(=O)c1cc(-c2ccc(S(=O)(=O)N3CCCC3)cc2)c(C(F)(F)F)s1 | -2 | -25 | 88 | 87 | i | nt | nt | nt
